The source of these data is paper PMC4336329 (PLoS ONE, 2015).

The whole screen tested about 310,000 compounds, of which about 2,200 (0.71%) showed an effect of 50% or more. The effect is printed as a negative number. The entries come from a sample that favours strong results as a whole.

In this experiment the target is human ether-à-go-go-related gene (hERG) potassium channel (human, UniProt Q12809). Description: primary screen, population patch clamp on CHO cells stably expressing hERG; higher = less effect of the substance.
human ether-à-go-go-related gene (hERG) potassium channel, sequence (Q12809 whole entry, looked up): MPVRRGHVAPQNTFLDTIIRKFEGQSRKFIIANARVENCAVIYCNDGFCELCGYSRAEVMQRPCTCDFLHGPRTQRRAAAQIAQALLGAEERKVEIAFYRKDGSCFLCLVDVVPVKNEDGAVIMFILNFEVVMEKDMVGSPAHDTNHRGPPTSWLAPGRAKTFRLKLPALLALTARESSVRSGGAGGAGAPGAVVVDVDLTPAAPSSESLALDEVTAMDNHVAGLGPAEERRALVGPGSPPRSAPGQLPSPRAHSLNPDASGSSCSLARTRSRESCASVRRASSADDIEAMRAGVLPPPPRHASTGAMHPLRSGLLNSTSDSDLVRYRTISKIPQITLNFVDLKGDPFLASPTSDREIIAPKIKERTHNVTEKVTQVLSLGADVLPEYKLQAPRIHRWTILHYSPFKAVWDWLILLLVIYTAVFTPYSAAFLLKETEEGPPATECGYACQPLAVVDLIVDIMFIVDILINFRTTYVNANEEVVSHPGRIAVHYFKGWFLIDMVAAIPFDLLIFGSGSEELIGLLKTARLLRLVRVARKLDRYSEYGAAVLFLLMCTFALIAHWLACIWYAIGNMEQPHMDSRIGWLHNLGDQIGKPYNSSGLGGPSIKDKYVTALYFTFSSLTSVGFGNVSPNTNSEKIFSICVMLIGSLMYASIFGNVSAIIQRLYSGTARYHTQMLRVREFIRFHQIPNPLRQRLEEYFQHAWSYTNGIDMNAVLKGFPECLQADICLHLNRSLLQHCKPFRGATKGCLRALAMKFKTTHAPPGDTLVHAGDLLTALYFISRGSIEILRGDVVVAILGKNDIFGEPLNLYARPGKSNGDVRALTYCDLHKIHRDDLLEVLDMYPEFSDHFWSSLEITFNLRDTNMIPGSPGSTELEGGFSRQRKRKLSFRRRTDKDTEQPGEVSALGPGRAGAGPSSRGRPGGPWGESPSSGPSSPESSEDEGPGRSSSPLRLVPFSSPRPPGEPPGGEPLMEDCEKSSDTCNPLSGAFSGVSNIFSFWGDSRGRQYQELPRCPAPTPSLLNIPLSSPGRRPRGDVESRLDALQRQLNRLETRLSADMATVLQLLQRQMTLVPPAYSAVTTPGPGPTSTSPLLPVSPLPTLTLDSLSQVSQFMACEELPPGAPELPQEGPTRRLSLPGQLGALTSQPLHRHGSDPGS
Take `Cc1cc(C)n(CCCN2CCC(C(=O)Nc3cccc(-c4cccc(F)c4)c3)CC2)n1`: the “hERG current change (%, negative = inhibition) at 1uM” value is given as -59.9%. `COc1ccc(OCC(=O)Nc2ccc3c(c2)nc(CCN2CCCCC2)n3C)cc1`: the “hERG current change (%, negative = inhibition) at 1uM” value amounted to -31.3%. For `COc1ccc(Nc2nc(N3CCN(C)CC3)nc3ccccc23)c(OC)c1` the value was -76.6%; for `CCOc1ccc(/C=N/NC(=O)c2cccc3ccccc23)c(OCC)c1`, 13.6%; for `Cc1cc(C)n(-c2nnc(N3CCN(c4ccccc4)CC3)nn2)n1`, 4.59%.

With `CNC(=S)Nc1cc(C(F)(F)F)ccc1Cl`, the “hERG current change (%, negative = inhibition) at 1uM” value worked out at -4.86%. On to `COc1ccccc1NS(=O)(=O)c1ccc(C)c(C(=O)NCC2CCCO2)c1` (stereo not drawn), for which the “hERG current change (%, negative = inhibition) at 1uM” value is on record as -14.5%. `CC(=O)O.NCC(c1ccco1)c1c[nH]c2ccccc12` (stereo not drawn): the “hERG current change (%, negative = inhibition) at 1uM” value stood at 12.2%. The same measure for `COc1cc2c(cc1OC)CN(C(=O)COc1ccccc1[N+](=O)[O-])CC2`: 9.5%. On to `COC(=O)c1ccc(NC(=O)C2C3CCC(C3)C2C(=O)O)cc1` (stereo not drawn), for which the “hERG current change (%, negative = inhibition) at 1uM” value is 3.27%. The same measure for `O=C(CSc1ccc2nnc(-c3ccccn3)n2n1)Nc1cccc(F)c1`: -7.83%; for `CCCCn1c(N)c(N(CCOC)C(=O)CN2CC=C(c3ccccc3)CC2)c(=O)[nH]c1=O`: 10.3%; for `Cn1nc(C(F)(F)F)cc1Oc1ncc(C(F)(F)F)cc1Cl`: 12.5%. For `Cc1nc2c(-c3ccccc3)c[nH]n2c(=O)c1Cc1ccccc1` the value was 13.3%.

Consider `CSc1ccc(CN(C)CC(=O)NCc2ccccc2)cc1`, for which the “hERG current change (%, negative = inhibition) at 1uM” value came to -11.1%. For `OC(COc1ccc(OCC(O)CN2CCN(Cc3ccccc3)CC2)cc1)CN1CCN(Cc2ccccc2)CC1` (stereo not drawn) the value was 6.14%; for `CCc1nc(SCC(=O)NC2CC2)c2c(C)c(C)sc2n1`, -4.16%. For `N#Cc1nc(COc2ccc(Cl)cc2)oc1N1CCN(Cc2ccccc2)CC1` the value was 10.2%.

For the compound `CN1CCC(CO)(Cc2ccccc2)CC1`, the “hERG current change (%, negative = inhibition) at 1uM” value is given as 4.74%. The same measure for `N#Cc1nc(COc2cccc(Cl)c2)oc1NCc1ccncc1`: -53.8%; for `C/C(Cn1nc([N+](=O)[O-])cc1C)=N\NC(=O)COc1ccccc1[N+](=O)[O-]`: 7.38%; for `O=C(CN1CCN(Cc2ccccc2)CC1)Nc1ccccc1-c1ccccc1`: -39.6%. For `CCOC(=O)C1(CC2CC2)CCN(Cc2cnc(N(C)C)s2)CC1` the value was 3.01%; for `Cc1ccc(NC(=O)/C(=C/c2cccs2)NC(=O)c2ccco2)cc1`, 17%. For `COc1ccc(NC(=O)CN2CCN(CC(=O)Nc3ccc(F)cc3)CC2)c(OC)c1` the value was -83.3%; for `O=C(CCC(=O)c1ccc(F)cc1)OCc1nnc(-c2ccc([N+](=O)[O-])cc2)o1`, 1.72%.

`Cc1ccc(OCC(O)CNCc2ccc(F)cc2)cc1` (stereo not drawn): the “hERG current change (%, negative = inhibition) at 1uM” value was determined as -14.2%. With `CCOC(=O)O[C@]1(C(=O)COC(=O)CC)CC[C@H]2[C@@H]3CCC4=CC(=O)C=C[C@]4(C)[C@H]3[C@@H](O)C[C@@]21C`, the “hERG current change (%, negative = inhibition) at 1uM” value came to 8.4%. Regarding `CCc1ccc(N(CC(=O)Nc2ccccc2C(=O)N2CCOCC2)S(C)(=O)=O)cc1`, the “hERG current change (%, negative = inhibition) at 1uM” value was 8.28%. The same measure for `CCOC(=O)Cc1csc(NC(=O)CSc2nnnn2-c2ccc(C)c(C)c2)n1`: 10%; for `COc1cc(CN2CCC(Cc3ccccc3)CC2)cc(OC)c1OC.O=C(O)C(=O)O`: -12%.

`Nc1nc(CN2CCN(C(=O)c3ccco3)CC2)nc(Nc2cccc(Cl)c2)n1`: the “hERG current change (%, negative = inhibition) at 1uM” value is reported as -76.3%. For `O=[N+]([O-])c1cccc(N(CC(O)CN2CCCC2)S(=O)(=O)c2ccccc2)c1` (stereo not drawn) the value was -25.9%. Consider `COc1ccc(CCN2CC(C(=O)NCc3ccc(F)cc3)CC2=O)cc1OC` (stereo not drawn), for which the “hERG current change (%, negative = inhibition) at 1uM” value is 6.95%. For `Cc1ccc(N2C(=O)C3C4CC(=O)C(c5ccccc54)C3C2=O)cc1` (stereo not drawn) the value was 4.46%; for `COc1ccc(-c2csc(NC(=O)CCNC(=O)c3ccco3)n2)cc1OC`, -3.11%; for `CCN(CC)S(=O)(=O)c1cccc(C(=O)Oc2cccc(NC(=O)c3cccs3)c2)c1`, 7.05%.

Take `Cc1ccc2oc(=O)cc(CN3CCN(C/C=C/c4ccccc4)CC3)c2c1`: the “hERG current change (%, negative = inhibition) at 1uM” value is reported as -53.7%.

In the case of `COc1cc(C(CCN2CCCCC2)c2c(OC)cc(OC)c3c(C)cc(=O)oc23)cc(OC)c1OC` (stereo not drawn), the “hERG current change (%, negative = inhibition) at 1uM” value is listed as -96.3%. For `Cc1nc2sccn2c(=O)c1S(=O)(=O)NCCc1ccccc1` the value was -10.2%; for `Oc1ccc(/C=N/N2CCCCC2)cc1O`, 14.2%; for `COc1ccccc1NCC(=O)N/N=C/c1cccnc1`, 4.49%.

In the case of `O=C(Nc1ccccc1)N(CCCN1CCOCC1)Cc1cccs1`, the “hERG current change (%, negative = inhibition) at 1uM” value is reported as -29.2%.

In the case of `O=C(c1cc(F)ccc1F)C1CCCN(Cc2cccn2-c2ccccn2)C1` (stereo not drawn), the “hERG current change (%, negative = inhibition) at 1uM” value is reported as -83.1%.

As for `CC1(C)CC(=O)C(C2c3ccccc3S(=O)(=O)c3ccccc32)C(=O)C1`, the “hERG current change (%, negative = inhibition) at 1uM” value is recorded as 16.3%. `O=C(Nc1ccnn1C1CCN(CCCc2ccccc2)CC1)c1ccccc1Cl`: the “hERG current change (%, negative = inhibition) at 1uM” value was -87.3%. Turning to `CCN(CC)c1ccc(/C=N/NC(=O)CNC(=O)c2ccccn2)cc1`, the “hERG current change (%, negative = inhibition) at 1uM” value amounted to -7.85%.

Take `CCc1nn(CC(=O)NCCCN(C)C2CCCCC2)c(=O)c2cc3occc3n12`: the “hERG current change (%, negative = inhibition) at 1uM” value was 2.42%.

For `COC(=O)[C@H](C)NC(=O)Nc1ccc(C)c(C)c1`, the “hERG current change (%, negative = inhibition) at 1uM” value turned out to be 15.2%. For `COc1cccc(C(=O)N2CCN(C(=O)COc3ccc4ccccc4c3)CC2)c1`, the “hERG current change (%, negative = inhibition) at 1uM” value came out at -3.85%.

Regarding `N=c1c(C(=O)NCCc2ccccc2)cc2c(=O)n3ccccc3nc2n1CCCN1CCOCC1`, the “hERG current change (%, negative = inhibition) at 1uM” value was -77.8%. For `O=C1NC(Cc2ccccc2)C(=O)N1CC(=O)N1CCCc2ccccc21` (stereo not drawn) the value was 5.14%; for `Cc1c(C(C)(C)C)s/c(=N/S(=O)(=O)c2ccccc2)n1C`, 12.6%. For the compound `COc1ccc(-c2nc(CN3CCN(Cc4ccccc4)CC3)c(C)o2)cc1`, the “hERG current change (%, negative = inhibition) at 1uM” value is recorded as 4.17%.

With `C=CCNc1cccc(Br)c1`, the “hERG current change (%, negative = inhibition) at 1uM” value came to 12.5%.

Consider `Cl.O=C1Cc2ccccc2Sc2cc(OCCCN3CCCCC3)ccc21`, for which the “hERG current change (%, negative = inhibition) at 1uM” value worked out at -29.1%.

As for `COc1ccccc1Oc1ccc2c(c1)C(=O)N(c1ccc(Br)c3cccnc13)C2=O`, the “hERG current change (%, negative = inhibition) at 1uM” value was 1.75%.
